Compound activity (PubChem)
The list is not random: actives were taken first. Their share in the collection is about 3.5%.
Pf apPOL block = Pf-apPOL DNA polymerase inhibition; Recombinant Pf-apPOL, molecular beacon fluorescence, 1.5 h; inhibition, % at 10 µM; hit rate 0.25% among 210,000
mHTT-CaM PPI inh = disrupts binding of mutant huntingtin to calmodulin | P42858 | AlphaScreen His-mHTT/GST-CaM binding, luminescence | inhibition, % at 15 µM | hit rate 3.6% among 190,000
Target sequence (P42858 whole entry, looked up, change not shown): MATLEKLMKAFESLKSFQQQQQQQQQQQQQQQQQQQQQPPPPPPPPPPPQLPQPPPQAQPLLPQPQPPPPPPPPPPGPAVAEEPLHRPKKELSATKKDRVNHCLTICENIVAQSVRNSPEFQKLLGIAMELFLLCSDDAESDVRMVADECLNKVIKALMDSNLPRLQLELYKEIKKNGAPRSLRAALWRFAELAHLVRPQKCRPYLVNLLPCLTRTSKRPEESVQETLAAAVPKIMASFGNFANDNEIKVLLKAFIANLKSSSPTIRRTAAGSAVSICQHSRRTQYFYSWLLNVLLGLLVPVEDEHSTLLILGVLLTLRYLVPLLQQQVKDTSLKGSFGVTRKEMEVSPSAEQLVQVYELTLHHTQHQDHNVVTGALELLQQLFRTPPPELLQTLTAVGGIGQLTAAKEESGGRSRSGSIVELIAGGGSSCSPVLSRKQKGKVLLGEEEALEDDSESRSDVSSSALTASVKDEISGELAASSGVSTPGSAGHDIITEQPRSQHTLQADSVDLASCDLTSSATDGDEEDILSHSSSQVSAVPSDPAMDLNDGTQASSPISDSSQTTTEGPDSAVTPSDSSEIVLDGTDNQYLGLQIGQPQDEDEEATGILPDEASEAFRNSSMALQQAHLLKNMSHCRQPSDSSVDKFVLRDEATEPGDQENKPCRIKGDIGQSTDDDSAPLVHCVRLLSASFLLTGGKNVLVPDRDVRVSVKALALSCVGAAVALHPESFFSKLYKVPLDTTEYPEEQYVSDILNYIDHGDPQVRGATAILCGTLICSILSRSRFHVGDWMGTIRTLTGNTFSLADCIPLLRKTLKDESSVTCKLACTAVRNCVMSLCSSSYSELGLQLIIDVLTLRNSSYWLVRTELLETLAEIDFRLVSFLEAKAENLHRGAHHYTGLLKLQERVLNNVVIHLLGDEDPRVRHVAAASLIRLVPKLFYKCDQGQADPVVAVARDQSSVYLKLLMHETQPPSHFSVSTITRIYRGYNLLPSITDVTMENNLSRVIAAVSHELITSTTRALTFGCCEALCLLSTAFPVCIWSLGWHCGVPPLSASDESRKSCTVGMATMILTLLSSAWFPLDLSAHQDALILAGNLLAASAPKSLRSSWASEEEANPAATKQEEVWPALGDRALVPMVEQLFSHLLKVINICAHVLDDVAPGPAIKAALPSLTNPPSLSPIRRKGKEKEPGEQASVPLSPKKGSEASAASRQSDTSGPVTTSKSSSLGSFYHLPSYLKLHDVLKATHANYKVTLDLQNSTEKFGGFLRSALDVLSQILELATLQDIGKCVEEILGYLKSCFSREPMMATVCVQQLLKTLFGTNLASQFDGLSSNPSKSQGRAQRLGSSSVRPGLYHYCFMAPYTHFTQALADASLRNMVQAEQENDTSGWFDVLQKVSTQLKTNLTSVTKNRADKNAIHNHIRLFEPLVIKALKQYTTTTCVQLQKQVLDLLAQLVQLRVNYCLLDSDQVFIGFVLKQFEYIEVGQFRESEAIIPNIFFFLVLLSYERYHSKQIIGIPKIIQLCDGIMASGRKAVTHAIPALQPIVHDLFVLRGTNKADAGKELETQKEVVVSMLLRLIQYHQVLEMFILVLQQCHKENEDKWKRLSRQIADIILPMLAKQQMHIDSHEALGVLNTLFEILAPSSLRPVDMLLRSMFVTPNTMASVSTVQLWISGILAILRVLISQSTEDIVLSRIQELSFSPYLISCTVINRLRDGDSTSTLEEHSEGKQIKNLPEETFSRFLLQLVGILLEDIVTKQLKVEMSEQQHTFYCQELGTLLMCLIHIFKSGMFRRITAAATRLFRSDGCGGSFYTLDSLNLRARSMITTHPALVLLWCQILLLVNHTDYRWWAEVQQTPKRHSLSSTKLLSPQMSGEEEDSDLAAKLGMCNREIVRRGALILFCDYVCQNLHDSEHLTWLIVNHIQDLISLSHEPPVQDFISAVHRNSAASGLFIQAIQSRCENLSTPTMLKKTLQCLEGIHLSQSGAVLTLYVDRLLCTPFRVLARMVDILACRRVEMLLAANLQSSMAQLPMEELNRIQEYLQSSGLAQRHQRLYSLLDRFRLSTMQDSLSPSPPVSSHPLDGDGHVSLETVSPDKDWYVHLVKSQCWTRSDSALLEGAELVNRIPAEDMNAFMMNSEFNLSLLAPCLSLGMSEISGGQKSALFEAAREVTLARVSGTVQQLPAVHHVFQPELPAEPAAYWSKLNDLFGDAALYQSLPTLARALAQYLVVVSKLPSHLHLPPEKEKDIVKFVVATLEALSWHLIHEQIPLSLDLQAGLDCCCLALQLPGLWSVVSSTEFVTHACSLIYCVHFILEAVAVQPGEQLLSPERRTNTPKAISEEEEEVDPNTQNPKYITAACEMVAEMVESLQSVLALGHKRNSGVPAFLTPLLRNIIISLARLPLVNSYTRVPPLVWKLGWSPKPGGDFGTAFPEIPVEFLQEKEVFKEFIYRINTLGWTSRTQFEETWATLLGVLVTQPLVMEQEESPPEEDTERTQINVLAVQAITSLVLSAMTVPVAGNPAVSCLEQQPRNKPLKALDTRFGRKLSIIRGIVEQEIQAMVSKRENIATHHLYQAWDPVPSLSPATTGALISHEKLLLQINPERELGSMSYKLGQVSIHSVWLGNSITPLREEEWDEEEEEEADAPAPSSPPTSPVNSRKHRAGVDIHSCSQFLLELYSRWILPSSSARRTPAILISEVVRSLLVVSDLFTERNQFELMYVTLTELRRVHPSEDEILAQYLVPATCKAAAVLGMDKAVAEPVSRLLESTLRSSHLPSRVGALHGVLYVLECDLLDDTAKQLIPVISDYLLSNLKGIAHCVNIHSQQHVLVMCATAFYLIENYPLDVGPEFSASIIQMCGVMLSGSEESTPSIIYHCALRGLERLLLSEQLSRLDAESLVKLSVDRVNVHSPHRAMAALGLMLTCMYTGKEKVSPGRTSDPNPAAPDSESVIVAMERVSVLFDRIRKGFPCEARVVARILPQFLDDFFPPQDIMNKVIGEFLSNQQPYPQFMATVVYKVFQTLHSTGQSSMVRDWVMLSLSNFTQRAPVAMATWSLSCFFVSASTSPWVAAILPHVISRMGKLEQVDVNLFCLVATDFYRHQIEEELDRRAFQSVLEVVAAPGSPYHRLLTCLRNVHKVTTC
Hits are given with their value; 0 = inactive; - = no result shown; ! = repeats disagree. Rule as the data show it: active = inhibition above about 50%; inactive = the rest.

SMILES	Pf apPOL block	mHTT-CaM PPI inh
COc1ccc(CNc2cc(-c3ccccc3)ccc2OC)cc1O	0	76
COc1ccc(N=Cc2cc3c(cc2[N+](=O)[O-])OCO3)cc1OC	0	0
CCCCN(C)CCCN1C(=O)c2ccccc2C1C(=O)NC1CCCCC1 (centres undefined)	0	0
C/C=C/Cn1c(SCC(O)CO)nc2c1c(=O)[nH]c(=O)n2C (centres undefined)	0	0
COc1ccc(CCNC(=O)CC2CCN(C(=O)C3CCCCC3)CC2)c(OC)c1	0	0
O=C(Nc1cccnc1)c1ccc([N+](=O)[O-])o1	0	0
Cc1ccc(C2=NN(C(=O)CN3CCOCC3)C(c3ccc(C)cc3)C2)cc1 (centres undefined)	0	62
O=C1CN(C(=O)c2ccccc2C(F)(F)F)C(c2ccccc2)c2cc(Cl)ccc2N1 (centres undefined)	0	0
CN(C)CC1CN(S(=O)(=O)c2cccs2)CC12CCOCC2 (centres undefined)	0	0
O=C(C1=CN(c2cccc(Cl)c2)c2ccccc2S1(=O)=O)N1CCCC1	0	0
CCOc1ccc(N=c2scc(-c3ccc(C)cc3)n2C)cc1	0	0
Cc1ccc(Cl)cc1N1CCN(CCNC(=O)c2csc3c2CCCC3)CC1	0	0
COc1ccc(CNc2ccc(C)c(C)c2)cc1Br	0	81
O=C(NC1CC2CC1CN2C(=O)c1cccc(C(F)(F)F)c1)c1ccccc1 (centres undefined)	0	0
N#CCC[C@H]1CC[C@]2(CCCN(Cc3ccc(Br)cc3)C2)O1	0	88.6
O=C(Nc1cccc(F)c1)c1cccc(S(=O)(=O)N2CCc3ccccc3C2)c1	0	0
COc1cc(-c2c(C#N)c(N)nc(SC)c2C#N)cc(OC)c1OC	0	0
COc1ccc(N=Cc2[nH]c3ccc(Br)c(Cl)c3c2O)cc1	0	0
COc1cc(/C=C2/C(=O)N(c3ccc(Cl)c(Cl)c3)N=C2C)cc(OC)c1O	0	67
O=C(Cc1cccs1)N1CCCC(c2ccnc(Nc3cccc(F)c3)n2)C1 (centres undefined)	0	75
O=C(c1ccc(F)cc1)N1CCN(c2ccc([N+](=O)[O-])cc2Cl)CC1	0	0
Cc1ccc(N2NC(=O)/C(=C\c3cccc(Br)c3)C2=O)cc1	0	71
NS(=O)(=O)c1ccc(NS(=O)(=O)c2ccc(NC(=S)Nc3ccccc3)cc2)cc1	-	0
COc1ccc(Cl)cc1S(=O)(=O)NCCOC12CC3CC(CC(C3)C1)C2	0	0
CC(C)(C)N1COc2ccc3c4c(oc3c2C1)C(=O)c1ccccc1C4=O	0	0
SMILES	Pf apPOL block	mHTT-CaM PPI inh
COc1ccc(-c2c3c(=O)n(C)c(=O)n(C)c3cn2Cc2ccc(Cl)cc2)cc1	0	76.0
CCCn1cc2c3c(cccc31)CN(C(=O)c1ccc(OC)cc1)CC2	0	78.0
NC(=O)c1cnc2sc3c(n2c1=O)CCCC3	0	0
COc1cc2c(C(=O)N3CCOCC3)cn(C)c(=O)c2cc1OC	0	0
COc1ccc(/C=C2/N=C(c3ccc(F)cc3)OC2=O)c(OC)c1OC	0	0
COc1ccccc1-c1coc2c3c(ccc2c1=O)OCN(C1CCCCC1)C3	0	0
COc1cc(SC)ccc1C(=O)Nc1cccc([N+](=O)[O-])c1	0	0
O=C(CC1CCN(C(=O)C2CCCCC2)CC1)NCCc1c[nH]c2ccc(Cl)cc12	0	100
NC(=O)c1ccc(Nc2nnc(-c3ccc(O)cc3)c3ccccc23)cc1	0	0
CCC(=O)NC(c1ccc(C(C)C)cc1)c1cc([N+](=O)[O-])c2cccnc2c1O (centres undefined)	0	100
CCOCC(=O)N1CCCC(c2ccnc(Nc3ccccc3C)n2)C1 (centres undefined)	0	0
CC(=O)Nc1ccc(C(=O)NCc2ccccc2)c(N2CCOCC2)c1	0	0
CCOc1ccc(C(=O)Nc2ccc(-n3nncc3-c3ccccc3)cc2)cc1OCC	0	0
CCCc1cc(C2CCCN2C(=O)Nc2ccc(F)c(Cl)c2)no1 (centres undefined)	0	0
O=C(Cc1ccc([N+](=O)[O-])cc1)Nc1ccc(Nc2ccccc2)cc1	0	0
Cc1nnsc1C(=O)Nc1ccc(CN2CCS(=O)(=O)CC2)cc1	0	-
O=C(CN(C1CCCCC1)S(=O)(=O)c1ccc(Br)cc1)NCC1CCCO1 (centres undefined)	0	0
O=C(c1ccc(-c2cccnc2)nc1)N1CCN(c2ccccc2)CC1	0	0
CC(C)NC(=O)c1ccccc1OCC1CCN(C(=O)C2(c3ccccc3)CC2)CC1	0	0
O=C(Cc1cccc(F)c1)N1CCCC(c2ccnc(-c3cccc(F)c3)n2)C1 (centres undefined)	0	0
O=C(Nc1cc(Cl)cc(Cl)c1)c1ccc(F)c(S(=O)(=O)NCc2ccccc2)c1	0	0
Cc1cccc(NC(c2cccc(F)c2)c2ccc3cccnc3c2O)n1 (centres undefined)	0	99
Cc1ccc(N=C2C(=O)N(CN3CCOCC3)c3ccccc32)cc1	0	0
Cc1cccc(NC(=O)C2CC(=O)N(c3ccc4oc(C)nc4c3)C2)c1 (centres undefined)	0	0
O=[N+]([O-])c1ccccc1C1Nc2c(cccc2[N+](=O)[O-])C2C=CCC21 (centres undefined)	0	65.0
SMILES	Pf apPOL block	mHTT-CaM PPI inh
CCCCC[C@@H](C)N1C[C@H](COCc2ccccc2)Oc2cc(N3CC[C@@H](N(C)C)C3)ccc2S1(=O)=O	0	0
FC(F)(F)c1cc(-c2nc(CSc3ncccn3)no2)cc(C(F)(F)F)c1	0	-
Fc1ccc(CN2CCc3nc(N4CCN(c5ccccc5)CC4)ncc3C2)cc1F	0	100
O=C1OCCN1C(=O)[C@H]1[C@H](c2ccc(F)cc2)C(c2ccc(F)cc2)=NN1c1ccccc1	0	0
COc1ccc(-c2nc3cccnc3n2C2CCN(C(=O)c3ccc(C)s3)C2)cc1 (centres undefined)	0	65
Cn1cc2c3c(cccc31)CN(C(=O)c1ccc(Cl)cc1)CC2	0	54.3
CCNC(=O)c1cc2c(=O)n3ccccc3nc2n(CCOC)c1=N	0	0
Cc1ccc(NC(=O)c2csc(-c3ccc(C)n3C)n2)c(C)c1	0	0
CC1=CC(=NC(=NS(=O)(=O)c2ccc(C)cc2)c2ccccc2)C(C)=CC1=O	0	59
Cc1ccc(C2CC(c3cccs3)n3ncnc3N2)cc1 (centres undefined)	0	0
Cn1c2c(c(=O)c3ccccc31)CC(O)C(C)(C)O2 (centres undefined)	0	-
CC[C@H]1c2[nH]c3ccc(C(C)C)cc3c2[C@@H]2CCN3C(=O)CCC[C@H]1[C@H]23	0	71
CCCC(=O)Nc1c(-c2ccc(C)cc2)nc2cc(C)ccn12	0	0
CCOc1ccc(C2CC(=O)Nc3n[nH]c(C)c32)cc1 (centres undefined)	0	0
O=C(c1cn2ccccc2n1)N1CCCC1c1cccnc1 (centres undefined)	0	0
COc1cccc(N2CCN(C(=O)c3sc4cccc(F)c4c3OC)CC2)c1	0	0
Cc1ccc(NC(=O)C2CCN(c3cc(Br)ccc3C)C2=O)cc1C (centres undefined)	0	74
Cn1cnc2cc(NCc3ccc(Br)cc3)ccc21	0	0
